Most compounds without a hit are left out; they make up all but 19% or so of the library.
TDP1 cell noCPT = qHTS for Inhibitors of human tyrosyl-DNA phosphodiesterase 1 (TDP1): qHTS in cells in absence of CPT. DT40 Tdp1-/- hTDP1 cells, no CPT, ATP luminescence, 48 h. Potency, µM (top dose mostly 46.2 µM), for the others: at the top dose activity change, negative = growth inhibition, hits mostly inhibitors. 15% of 420,000 active. AID 686978, 2013; note: potency is the fitted concentration of half-maximal effect; % is set by controls: 0 for no effect and ±100 for the full control effect; nearly all actives have a fitted effect of over 55% in size
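Growth kinetics read by CellTiter-Glo luminescence after ≥48 hr at 37 °C. Cells: DT40 Tdp1-/- stably carrying human TDP1, 400 per well, compound exposure in the absence of CPT (DMSO vehicle).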
HepG2 tox = kills HepG2 cells in TGF-b inhibitor counter-screen; Potency, µM (series often up to 46.1 µM), inactives show top-dose activity change, negative = cytotoxicity, usual class: cytotoxic; HepG2 CAGA-GFP viability, ATP luminescence, 18 h; 0.76% of 410,000 active; note: potency is the fitted concentration of half-maximal effect
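CellTiter-Glo luminescence gave cytotoxicity after 18 hours at 37 degrees C. The cells were HepG2 CAGA-GFP in 1% FBS DMEM, stimulated with 500 pg/mL TGF-beta after compound addition. %Activity was normalised to no-cell wells (complete cell-killing) and DMSO (no toxicity), and curves were fitted and classified.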
TGFb SMAD3 inh = inhibitors of TGF-b signaling; HepG2 CAGA-GFP TGF-b/SMAD3 reporter, GFP fluorescence, 18 h; TGF-beta stimulated, 500 pg/mL final; AID 588855; Potency, µM (doses to about 46.1 µM), inactives show at the top dose activity, negative = inhibition, actives largely listed as inhibitors; 1.2% of 410,000 active; note: potency is the fitted concentration of half-maximal effect; % is set by controls: 0 for no effect and ±100 for the full control effect; nearly all actives have a fitted effect of over 65% in size
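Using HEPG2 CAGA-GFP reporter cells at 1000 cells/well, we pinned test compounds, stimulated with recombinant TGF-beta (500 pg/mL final) and measured total well GFP after 18 h.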
S-ASM inh = blocks human secretory acid sphingomyelinase; P17405; placental ASM, HMU-PC fluorogenic substrate, 60 min; Potency, µM (series often up to 57.5 µM), for inactives: at the highest dose activity change, negative = inhibition, most hits filed as inhibitors; 0.006% of 340,000 active; AID 504937; note: potency is the fitted concentration of half-maximal effect
Target sequence (P17405 47-631 limits assumed): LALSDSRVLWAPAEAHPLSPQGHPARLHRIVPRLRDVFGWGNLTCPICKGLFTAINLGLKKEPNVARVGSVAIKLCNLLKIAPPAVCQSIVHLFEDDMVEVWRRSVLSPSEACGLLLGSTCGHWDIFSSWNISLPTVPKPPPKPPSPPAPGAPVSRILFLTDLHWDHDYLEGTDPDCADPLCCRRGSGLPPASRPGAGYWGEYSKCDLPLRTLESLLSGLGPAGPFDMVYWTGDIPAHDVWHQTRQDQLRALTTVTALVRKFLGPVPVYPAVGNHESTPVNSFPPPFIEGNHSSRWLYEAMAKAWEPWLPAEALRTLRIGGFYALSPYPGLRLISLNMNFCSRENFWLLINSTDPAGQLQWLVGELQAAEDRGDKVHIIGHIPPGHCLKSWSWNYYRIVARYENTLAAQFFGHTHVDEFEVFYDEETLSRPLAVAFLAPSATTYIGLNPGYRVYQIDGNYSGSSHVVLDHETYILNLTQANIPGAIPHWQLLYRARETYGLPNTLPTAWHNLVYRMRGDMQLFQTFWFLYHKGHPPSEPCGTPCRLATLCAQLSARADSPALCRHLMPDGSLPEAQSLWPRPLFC
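Fluorescence read-out (Ex 386 nm, Em 447 nm) after stopping the reaction at pH 10. Enzyme: ASM from human placenta; substrate HMU-PC0, 9 uM final; 60 min, 37 °C. Compound preincubation 10 min, ambient temperature.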
DT40 TDP1 CPT = growth inhibition of DT40 Tdp1-/-;hTDP1 cells with camptothecin (screen for TDP1 inhibitors) | chicken DT40 Tdp1-/-;hTDP1 cells + 20 nM CPT, ATP luminescence, 48 h | Potency, µM (series often up to 46.2 µM), without a hit: at the highest dose activity change, negative = growth inhibition, usual class: inhibitors | 12% of 420,000 active; note: potency is the fitted concentration of half-maximal effect; % is set by controls: 0 for no effect and ±100 for the full control effect; nearly all actives have a fitted effect of over 55% in size
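Chicken DT40 Tdp1-/- cells complemented with human TDP1, 400 cells/well, exposed to compounds plus 20 nM camptothecin for at least 48 h at 37 C; viability read as ATP content by CellTiter-Glo luminescence.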
IL-1B inflam inh = inhibitors of inflammasome signaling (IL-1 beta secretion); THP-1 LPS/ATP IL-1B secretion, AlphaLISA, 16 h; stronger effect = lower value; activity change, % at 57.5 µM; 4.7% of 360,000 active; AID 743279; in the data active = activity change below about -50%; inconclusive = mostly about -30% to -49%; note: % is set by controls: 0 for no effect and ±100 for the full control effect
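Secreted IL-1B measured by AlphaLISA bead assay after 16 h compound exposure of THP-1 cells; compounds (final up to 57.5 uM) added 1 h before LPS (250 ng/mL) and ATP (1.25 mM) stimulation; lower signal means less secretion.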
The depositor's hits bear a star; ? = inconclusive; / = not tested or not shown; ! = not active in a repeat. Unless noted, calls come from the whole dose curve; as a rule, active = well fitted curve in the direction sought with a large enough effect; inconclusive = small, poorly fitted or top-dose-only effect, or another doubt; inactive = no such curve, though single readings can be large; an effect the other way counts as inactive or inconclusive.

SMILES	TDP1 cell noCPT	HepG2 tox	TGFb SMAD3 inh	S-ASM inh	DT40 TDP1 CPT	IL-1B inflam inh
CCC(=O)Nc1ccc(C2C(=O)c3ccccc3C2=O)cc1	21µM*	-22%	4%	-2%	16µM*	-3
COc1cc(Cl)c(CN2CCCC(CO)(Cc3ccccc3F)C2)cc1OC (stereo not drawn)	?	-10%	-20%	1%	-6%	?
COc1cccc(-c2nnc3sc(-c4ccco4)nn23)c1	-16%	-21%	-5%	0%	-8%	?
Cc1cccc(C)c1-n1ncc(C(=O)N2CCN(c3ccccn3)CC2)c1C1CCN(C(=O)OC(C)(C)C)CC1	18µM*	-27%	-16%	/	?	/
O=C(c1cc(COc2cccc(C(F)(F)F)c2)on1)N1C[C@H]2CC[C@H]1C2	?	0%	?	-1%	?	-1
COc1cccc(NC(=O)C(=O)NCCc2csc(-c3ccc(C)cc3)n2)c1	?	-2%	-13%	/	?	/
N#C/C(=C(/O)COC(=O)c1ccc(O)cc1)c1nc2ccccc2[nH]1	-9%	-21%	4%	-4%	-17%	25
CN(CCc1ccccc1)C(=O)c1cc(COc2ccc(F)cc2Cl)on1	-16%	-13%	-21%	-6%	-29%	-25
O=C(NCCSc1c[nH]c2ccccc12)c1ccccc1Cl	?	-24%	-9%	/	-18%	/
N#Cc1nc(-c2ccc(F)cc2)oc1N1CCC(C(N)=O)CC1	-6%	-42%	4%	-4%	0%	-18
COc1ccc(NC(=O)C(=O)NCc2ccncc2)c(OC)c1	-10%	-10%	-1%	1%	-11%	-26
CC(C)(C)c1ccccc1OCC(O)CN1CCN(c2ccccn2)CC1 (stereo not drawn)	?	-64%	?	0%	16µM*	-9
CCC1C(=O)CC(c2ccco2)NC1c1ccco1 (stereo not drawn)	11%	5%	4%	2%	3%	-16
Cc1cc(C(=O)CSc2nn3c(=O)c(C(C)(C)C)nnc3s2)c(C)n1-c1ccc(F)cc1	?	-6%	-26%	-5%	16µM*	8
CN1C(=O)c2ccccc2C(C(=O)O)C1c1cccc(F)c1 (stereo not drawn)	26µM*	-4%	0%	2%	?	28
CCOc1ccc(NC(=O)CSc2ncc3c(n2)-c2ccccc2N(C)S3(=O)=O)cc1	6%	-7%	0%	/	0%	/
CCc1ccccc1N(CC)C(=O)CCc1nc(-c2ccc(C)cc2)no1	23µM*	-6%	?	-14%	23µM*	?
CCOc1ccc(NC(=O)Nc2ccc3snnc3c2)cc1	16µM*	-26%	-3%	/	?	/
Cc1ccc(CSc2nccc(-c3c(C)nc4ccccn34)n2)cc1	16µM*	1%	11%	71%	?	-12
O=C(Nc1nc2ccccc2s1)NC1CCCCC1	-22%	-27%	8%	-1%	?	-11
CCOC(=O)N1C(=O)NC(=O)C1c1ccccc1 (stereo not drawn)	-21%	1%	2%	9%	-3%	6
CCc1ccc(C(=O)CSc2nc(-c3ccccc3)nc3c2CCCC3)cc1	-11%	-19%	4%	/	4%	/
CC(C)(C)c1cc(C(=O)NNC(=O)Nc2cccc(Cl)c2)n(Cc2ccccc2)n1	?	-49%	?	-15%	?	24
COc1ccc(/C=C/C(=O)c2ccccn2)cc1	?	-29%	-9%	23%	21µM*	?
O=C(N/N=C/c1cccc([N+](=O)[O-])c1)c1cccc(Br)c1	-16%	-37%	-28%	0%	?	2
SMILES	TDP1 cell noCPT	HepG2 tox	TGFb SMAD3 inh	S-ASM inh	DT40 TDP1 CPT	IL-1B inflam inh
Cc1ccc2cc(CN(CC(C)C)S(=O)(=O)c3cccc4nonc34)c(=O)[nH]c2c1	-14%	13%	1%	0%	-29%	16
COc1ccccc1Oc1ccc(S(=O)(=O)NCc2ccccn2)cc1	14µM*	5%	4%	2%	?	-4
CC(C)(C)C(=O)NC(Nc1cccc2cccnc12)C(Cl)(Cl)Cl (stereo not drawn)	16µM*	-7%	?	-13%	?	28
O=C(NCC1CC1)C1Cc2c(-c3ccc4c(c3)OCO4)ccnc2O1 (stereo not drawn)	18µM*	2%	34%	/	?	0
C[C@@H]1CN([C@H](C)CO)C(=O)c2cc(NS(=O)(=O)c3cn(C)cn3)ccc2O[C@@H]1CN(C)S(C)(=O)=O	-8%	3%	4%	6%	-6%	6
Cc1ccc(Cn2c(Cc3ccccc3)nc3ccccc32)cc1	16µM*	16µM*!	?	-2%	18µM*!	8
CCOc1ccccc1NC(=O)COC(=O)c1ccc2ccccc2n1	7%	-2%	1%	1%	-9%	0
CCOC(=O)C1=C(C)N(C)C(C)=C(C(=O)OCC)C1c1ccsc1	15µM*	12%	?	10%	?	-15
CCOC(=O)c1ccc(N2C(=O)c3n[nH]c(-c4cccs4)c3C2c2cccc(F)c2)cc1 (stereo not drawn)	18µM*	-96%	?	/	?	/
O=C(O)CSc1nc2ccccc2o1	-6%	0%	5%	0%	6%	0
Cc1ccc(NC(=O)c2cnn3c(C(F)F)cc(-c4ccccc4)nc23)c(C)c1	18µM*	15%	0%	/	-2%	/
COc1ccccc1CNc1nc(NCc2cccs2)nc2ccsc12	16µM*	-34%	11µM*	/	?	-17
C[N+](C)(C)CC/C=C1/c2ccccc2CSc2ccccc21	?	-16%	-22%	0%	?	-19
O=C(/C=C/c1cccc([N+](=O)[O-])c1)OCC1CCCO1 (stereo not drawn)	25%	-11%	-1%	3%	0%	-16
CCc1c(C)nc2ncnn2c1Nc1ccc(C)c(C)c1	?	-9%	13%	4%	23µM*	7
CCOC(=O)c1c(SCC(=O)Nc2nc3ccc(C)cc3s2)nc(=O)[nH]c1C	5%	-17%	-1%	/	0%	/

Screening data as filed in PubChem.
